The supplement of paper PMC10849652
About 7,900 targets were measured; listed, in parts, are those with a hit and a random draw of the rest. About 0.6% of all pairs of compound and target were hits. Unmarked numbers belong to inactive results.

Columns and labels:
Test in all cases: log2 fold change, soluble protein after heating vs DMSO (PISA); higher = thermal stabilisation; K562 cells, 10 uM, 30 min; active = over 0.2 and 3.5 SD of the protein, either way, in both replicates (recomputed)
[1] = compound: NC(=O)Nc1cc(-c2cccc(F)c2)sc1C(=O)N[C@H]1CCCNC1
Method in brief: (§1)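 Soluble protein was quantified by TMTpro 16plex LC-MS/MS after channel sums were equalised. It was obtained as the supernatant after 21,000xg for 90 min from pooled aliquots of K562 cells (2×10^6 cells/mL, 10 μM compound, 30 min) heated for 3 min across 48°C-58°C and extracted in PBS with 0.5% NP-40 at 4°C. Thermal stability values are relative to control samples and come from duplicates. They are given as log2 fold changes.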

[2] = compound: NC(=O)c1cnc(N[C@@H]2CCCC[C@@H]2N)nc1Nc1cccc(-n2nccn2)c1
Method in brief: as §1

[3] = compound: NC1(c2ccc(-c3nc4ccn5c(=O)[nH]nc5c4cc3-c3ccccc3)cc2)CCC1
Method in brief: as §1

[4] = compound: NCC(=O)Nc1ccc(-n2nc(C(F)(F)F)cc2-c2ccc3c(ccc4ccccc43)c2)cc1
Method in brief: as §1

entinostat = compound: Nc1ccccc1NC(=O)c1ccc(CNC(=O)OCc2cccnc2)cc1 [entinostat]
Method in brief: as §1

vorinostat = compound: O=C(CCCCCCC(=O)Nc1ccccc1)NO [vorinostat]
Method in brief: as §1

citarinostat = compound: O=C(CCCCCCNC(=O)c1cnc(N(c2ccccc2)c2ccccc2Cl)nc1)NO [citarinostat]
Method in brief: as §1

silmitasertib = compound: O=C(O)c1ccc2c(c1)nc(Nc1cccc(Cl)c1)c1ccncc12 [silmitasertib]
Method in brief: as §1

[5] = compound: O=C1NC(=O)C(c2cnc3ccccn23)=C1c1cn2c3c(cc(F)cc13)CN(C(=O)N1CCCCC1)CC2
Method in brief: as §1

[6] = compound: c1cc(OCCN2CCCCC2)cc(-c2n[nH]c3ccc(-c4nnc[nH]4)cc23)c1
Method in brief: as §1

entospletinib = compound: c1cn2cc(-c3ccc4cn[nH]c4c3)nc(Nc3ccc(N4CCOCC4)cc3)c2n1 [entospletinib]
Method in brief: as §1

UniProt Q14956, sequence (Q14956 whole entry, looked up): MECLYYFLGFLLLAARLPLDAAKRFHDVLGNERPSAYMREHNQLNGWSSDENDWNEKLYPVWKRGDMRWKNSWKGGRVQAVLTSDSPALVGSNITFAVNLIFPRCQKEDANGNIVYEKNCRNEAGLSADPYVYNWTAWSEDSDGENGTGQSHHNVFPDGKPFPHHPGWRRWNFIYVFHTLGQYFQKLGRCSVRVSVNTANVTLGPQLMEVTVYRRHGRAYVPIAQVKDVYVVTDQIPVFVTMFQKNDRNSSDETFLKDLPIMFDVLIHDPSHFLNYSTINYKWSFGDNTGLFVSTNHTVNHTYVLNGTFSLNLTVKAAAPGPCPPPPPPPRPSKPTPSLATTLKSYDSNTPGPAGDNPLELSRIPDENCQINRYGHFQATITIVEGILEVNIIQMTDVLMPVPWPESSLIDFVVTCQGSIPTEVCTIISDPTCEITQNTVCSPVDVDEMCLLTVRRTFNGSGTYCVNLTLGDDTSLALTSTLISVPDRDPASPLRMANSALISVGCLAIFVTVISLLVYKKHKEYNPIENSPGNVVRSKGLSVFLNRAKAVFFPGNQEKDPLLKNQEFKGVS
UniProt I6L899, sequence (I6L899 whole entry, looked up): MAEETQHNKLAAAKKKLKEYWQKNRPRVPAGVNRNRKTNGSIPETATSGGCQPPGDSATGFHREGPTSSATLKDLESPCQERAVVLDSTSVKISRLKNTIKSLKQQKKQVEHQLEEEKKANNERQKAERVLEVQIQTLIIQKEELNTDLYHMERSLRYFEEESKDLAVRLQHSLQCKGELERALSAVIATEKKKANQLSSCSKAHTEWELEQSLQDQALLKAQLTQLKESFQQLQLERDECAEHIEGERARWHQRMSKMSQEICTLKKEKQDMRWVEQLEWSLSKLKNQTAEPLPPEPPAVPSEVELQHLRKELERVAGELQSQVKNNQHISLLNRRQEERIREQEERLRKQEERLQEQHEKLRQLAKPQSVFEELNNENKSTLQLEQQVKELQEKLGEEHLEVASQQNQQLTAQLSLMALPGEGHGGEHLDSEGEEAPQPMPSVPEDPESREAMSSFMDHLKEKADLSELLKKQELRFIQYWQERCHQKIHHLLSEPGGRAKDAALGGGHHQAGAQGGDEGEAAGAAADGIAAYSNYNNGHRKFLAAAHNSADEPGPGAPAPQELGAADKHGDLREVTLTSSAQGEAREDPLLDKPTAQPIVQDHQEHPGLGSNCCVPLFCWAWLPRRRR
UniProt Q9UK97, sequence (Q9UK97 whole entry, looked up): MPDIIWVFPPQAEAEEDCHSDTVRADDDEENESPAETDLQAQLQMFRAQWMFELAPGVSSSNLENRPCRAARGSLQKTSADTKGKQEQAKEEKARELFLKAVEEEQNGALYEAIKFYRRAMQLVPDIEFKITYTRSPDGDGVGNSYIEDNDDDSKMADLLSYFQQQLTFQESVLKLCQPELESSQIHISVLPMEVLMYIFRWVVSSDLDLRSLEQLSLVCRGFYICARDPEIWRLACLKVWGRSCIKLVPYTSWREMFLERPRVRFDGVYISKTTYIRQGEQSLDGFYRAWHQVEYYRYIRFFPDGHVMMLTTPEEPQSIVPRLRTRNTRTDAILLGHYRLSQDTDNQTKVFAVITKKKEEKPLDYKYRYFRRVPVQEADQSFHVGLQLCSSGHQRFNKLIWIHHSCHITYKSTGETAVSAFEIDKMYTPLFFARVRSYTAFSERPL
UniProt Q9Y324, sequence (Q9Y324 whole entry, looked up): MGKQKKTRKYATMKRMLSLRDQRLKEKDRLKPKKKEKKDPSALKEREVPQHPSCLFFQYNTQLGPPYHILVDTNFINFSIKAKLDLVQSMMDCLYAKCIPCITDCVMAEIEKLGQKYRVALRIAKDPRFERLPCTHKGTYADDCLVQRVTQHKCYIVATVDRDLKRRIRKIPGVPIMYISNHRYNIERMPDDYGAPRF
UniProt Q969S8, sequence (Q969S8 whole entry, looked up): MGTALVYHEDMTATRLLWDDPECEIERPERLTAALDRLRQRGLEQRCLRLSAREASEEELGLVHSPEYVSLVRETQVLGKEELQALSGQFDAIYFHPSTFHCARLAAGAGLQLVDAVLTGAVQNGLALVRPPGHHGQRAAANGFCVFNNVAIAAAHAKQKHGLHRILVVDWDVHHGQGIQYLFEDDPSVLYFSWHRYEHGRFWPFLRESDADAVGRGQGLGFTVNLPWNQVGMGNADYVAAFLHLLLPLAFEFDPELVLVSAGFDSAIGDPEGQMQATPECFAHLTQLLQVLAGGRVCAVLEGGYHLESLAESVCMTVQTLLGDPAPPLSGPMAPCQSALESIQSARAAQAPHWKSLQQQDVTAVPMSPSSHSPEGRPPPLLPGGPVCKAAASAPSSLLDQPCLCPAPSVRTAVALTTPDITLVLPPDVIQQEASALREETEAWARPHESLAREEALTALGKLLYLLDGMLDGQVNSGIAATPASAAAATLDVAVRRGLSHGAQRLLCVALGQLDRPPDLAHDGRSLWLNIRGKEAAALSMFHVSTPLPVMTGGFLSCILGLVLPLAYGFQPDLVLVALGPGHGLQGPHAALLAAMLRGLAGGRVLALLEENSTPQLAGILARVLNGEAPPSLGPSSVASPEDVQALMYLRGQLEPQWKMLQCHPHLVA
UniProt Q01628, sequence (Q01628 whole entry, looked up): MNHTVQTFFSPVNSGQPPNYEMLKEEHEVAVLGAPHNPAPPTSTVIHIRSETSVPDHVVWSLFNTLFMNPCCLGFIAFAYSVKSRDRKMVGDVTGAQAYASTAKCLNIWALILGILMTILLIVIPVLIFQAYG
UniProt P54652, sequence (P54652 whole entry, looked up): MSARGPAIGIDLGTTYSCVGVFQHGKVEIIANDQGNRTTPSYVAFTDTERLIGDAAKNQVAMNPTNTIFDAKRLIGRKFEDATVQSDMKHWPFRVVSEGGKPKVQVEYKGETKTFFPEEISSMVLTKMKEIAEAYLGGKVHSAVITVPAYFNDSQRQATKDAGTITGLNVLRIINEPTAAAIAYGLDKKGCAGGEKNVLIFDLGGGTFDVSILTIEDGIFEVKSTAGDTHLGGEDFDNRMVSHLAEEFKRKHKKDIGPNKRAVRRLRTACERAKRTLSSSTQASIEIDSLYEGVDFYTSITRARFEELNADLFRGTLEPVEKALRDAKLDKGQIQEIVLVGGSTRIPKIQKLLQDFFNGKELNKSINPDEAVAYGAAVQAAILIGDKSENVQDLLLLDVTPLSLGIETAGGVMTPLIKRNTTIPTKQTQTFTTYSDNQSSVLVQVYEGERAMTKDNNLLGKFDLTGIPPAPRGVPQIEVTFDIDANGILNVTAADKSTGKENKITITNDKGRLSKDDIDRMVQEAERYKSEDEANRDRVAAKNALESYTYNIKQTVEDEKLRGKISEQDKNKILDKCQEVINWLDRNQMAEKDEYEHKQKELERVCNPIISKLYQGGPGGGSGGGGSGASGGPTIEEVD
UniProt Q53T59, sequence (Q53T59 whole entry, looked up): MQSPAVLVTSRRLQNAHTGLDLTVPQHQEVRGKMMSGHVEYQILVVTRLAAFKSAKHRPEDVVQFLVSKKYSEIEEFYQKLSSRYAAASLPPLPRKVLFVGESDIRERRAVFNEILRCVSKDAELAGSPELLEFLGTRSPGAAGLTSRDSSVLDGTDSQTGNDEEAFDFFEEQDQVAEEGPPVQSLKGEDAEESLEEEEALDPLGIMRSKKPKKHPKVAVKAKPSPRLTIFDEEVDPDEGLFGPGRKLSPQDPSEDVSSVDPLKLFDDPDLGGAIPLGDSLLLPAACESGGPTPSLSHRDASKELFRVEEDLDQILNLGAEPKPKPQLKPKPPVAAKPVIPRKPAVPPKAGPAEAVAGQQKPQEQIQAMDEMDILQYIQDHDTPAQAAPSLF
UniProt P30711, sequence (P30711 whole entry, looked up): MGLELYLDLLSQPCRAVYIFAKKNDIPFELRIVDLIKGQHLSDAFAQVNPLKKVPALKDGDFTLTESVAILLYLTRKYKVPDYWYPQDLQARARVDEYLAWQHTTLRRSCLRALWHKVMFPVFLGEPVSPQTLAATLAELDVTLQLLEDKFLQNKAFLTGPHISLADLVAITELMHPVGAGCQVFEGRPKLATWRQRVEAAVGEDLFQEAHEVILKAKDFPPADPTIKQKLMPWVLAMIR
UniProt Q96SL8, sequence (Q96SL8 whole entry, looked up): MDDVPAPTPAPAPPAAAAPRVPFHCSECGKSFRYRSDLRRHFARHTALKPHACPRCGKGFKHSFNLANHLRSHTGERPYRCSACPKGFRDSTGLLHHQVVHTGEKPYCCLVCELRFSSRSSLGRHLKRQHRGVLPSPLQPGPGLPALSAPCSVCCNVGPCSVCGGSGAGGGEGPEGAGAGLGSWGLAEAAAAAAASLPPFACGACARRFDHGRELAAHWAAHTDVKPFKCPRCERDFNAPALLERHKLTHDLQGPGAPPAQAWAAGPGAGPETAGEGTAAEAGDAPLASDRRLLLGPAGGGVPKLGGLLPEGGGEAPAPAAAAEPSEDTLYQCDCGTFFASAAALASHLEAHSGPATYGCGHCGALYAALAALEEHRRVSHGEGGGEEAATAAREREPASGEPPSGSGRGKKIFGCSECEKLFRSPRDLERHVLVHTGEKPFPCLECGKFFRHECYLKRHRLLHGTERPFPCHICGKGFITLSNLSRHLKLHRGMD
UniProt Q9Y248, sequence (Q9Y248 whole entry, looked up): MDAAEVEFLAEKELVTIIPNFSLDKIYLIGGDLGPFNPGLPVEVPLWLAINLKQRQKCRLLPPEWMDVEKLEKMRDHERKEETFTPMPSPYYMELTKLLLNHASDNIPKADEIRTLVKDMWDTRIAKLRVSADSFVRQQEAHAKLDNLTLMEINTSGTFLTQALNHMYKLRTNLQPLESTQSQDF
UniProt O00165, sequence (O00165 whole entry, looked up): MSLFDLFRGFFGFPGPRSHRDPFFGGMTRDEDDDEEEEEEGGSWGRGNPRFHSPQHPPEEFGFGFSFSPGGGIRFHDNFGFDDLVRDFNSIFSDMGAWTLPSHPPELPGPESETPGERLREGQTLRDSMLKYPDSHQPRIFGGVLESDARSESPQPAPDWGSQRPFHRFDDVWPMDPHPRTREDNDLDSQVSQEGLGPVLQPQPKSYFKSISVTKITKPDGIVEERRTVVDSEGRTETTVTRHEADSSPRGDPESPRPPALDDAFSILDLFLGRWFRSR

Target	log2 fold change [1]	log2 fold change [2]	log2 fold change [3]	log2 fold change [4]	log2 fold change (entinostat)	log2 fold change (vorinostat)	log2 fold change (citarinostat)	log2 fold change (silmitasertib)	log2 fold change [5]	log2 fold change [6]	log2 fold change (entospletinib)
GMEB2 (UniProt Q9UKD1)	-0.039	-0.079	0.056	-0.119	0.064	0.063	0.086	0.044	-0.194	-0.037	0.072
HAX1 (UniProt O00165)	-0.106	-0.165	-0.174	-0.06	0.021	0.115	-0.019	-0.032	0.036	-0.074	0.028
GLUD1 (UniProt P00367)	-0.058	-0.014	-0.043	-0.032	-0.051	-0.061	-0.023	-0.095	0.082	0.052	0.173
FMR1 (UniProt Q06787)	0.086	–	0.836 (active)	–	-0.106	-0.137	0.101	0.058	–	-0.146	0.01
H3-3A (UniProt P84243)	0.072	–	-0.095	-0.096	0.104	–	0.157	-0.046	–	0.028	-0.131
HDAC2 (UniProt Q92769)	-0.01	-0.037	-0.013	-0.039	–	–	1.04 (active)	0.04	-0.021	-0.041	0
HBZ, A0A494C057	–	–	-0.022	–	–	–	-0.197	0.005	–	0.876	-0.048
HNRNPK isoform 3 (UniProt P61978)	-0.06	–	0.052	-0.182	0.023	0.035	-0.009	0.028	0.159	-0.102	0.003
HSPA2 (UniProt P54652)	-0.015	0.076	-0.071	–	-0.039	–	–	0.006	–	–	–
GOLGA6B (UniProt A6NDN3)	0.048	–	-0.054	0.001	0.007	0.114	–	0.022	0.051	–	–
HNRNPUL1 (UniProt M0R247)	-0.056	-0.629	–	–	-0.352	–	-0.227	–	–	-0.014	-0.056
GINS2 (UniProt Q9Y248)	-0.086	–	-0.024	0.022	0.533 (active)	-0.01	0.028	-0.031	-0.163	-0.026	0.012
GDE1 (UniProt Q9NZC3)	-0.001	0.058	0.094	-0.01	-0.065	–	0.024	-0.086	-0.008	0.032	0
FCF1 (UniProt Q9Y324)	0.244	–	0.097	0.36	0	-0.045	-0.137	0.099	0.349	-0.375	-0.269
GOLGA8R (UniProt I6L899)	–	-0.1	–	0.02	–	0.073	0.09	–	–	0.006	-0.056
GSTT1 (UniProt P30711)	–	0.012	0.03	0.08	–	-0.022	-0.018	-0.074	0.019	-0.012	0.013
FAT2 (UniProt Q9NYQ8)	–	–	-0.334	-0.134	–	0.068	-0.045	-0.063	-0.06	-0.06	0.119
HEATR3 (UniProt Q7Z4Q2)	0	–	-0.248	-0.103	0.052	-0.017	0.075	0.02	-0.051	0.047	0
FASTKD1 (UniProt Q53R41)	0.046	-0.014	–	0.033	-0.019	0.018	-0.055	–	-0.12	0.046	-0.11

Target	log2 fold change [1]	log2 fold change [2]	log2 fold change [3]	log2 fold change [4]	log2 fold change (entinostat)	log2 fold change (vorinostat)	log2 fold change (citarinostat)	log2 fold change (silmitasertib)	log2 fold change [5]	log2 fold change [6]	log2 fold change (entospletinib)
IDH3A isoform 2 (UniProt P50213)	–	-0.06	–	–	–	–	–	–	–	–	–
GBE1 (UniProt Q04446)	–	-0.11	-0.214	-0.07	–	–	0.09	0.031	-0.049	-0.057	0.039
FIZ1 (UniProt Q96SL8)	0.026	–	0.097	0.061	-0.257	0.044	-0.12	-0.103	0.06	0.041	0.042
HDAC10 (UniProt Q969S8)	–	0.061	-0.076	-0.033	–	0.208	0.062	-0.271	–	-0.09	0.058
HS1BP3 (UniProt Q53T59)	-0.059	-0.075	–	0.027	-0.05	–	0.115	–	-0.016	0.108	-0.126
FCHO1 (UniProt O14526)	-0.001	-0.21	-0.119	0.054	-0.032	–	-0.086	-0.24	-0.102	0.302	-0.059
GSE1 (UniProt Q14687)	–	–	–	-0.044	–	–	–	–	–	–	–
IGF2 isoform 3 (UniProt P01344)	–	–	–	-0.004	–	–	–	–	–	–	–
IFITM3 (UniProt Q01628)	-0.074	0.1	-0.089	0.14	0.008	–	0.232	-0.111	0.072	-0.164	0.034
HDAC7 isoform 5 (UniProt Q8WUI4)	0.009	0.123	0.188	-0.036	–	0.027	0.032	0.021	0.032	-0.163	-0.024
GBA2 (UniProt Q9HCG7)	-0.008	-0.006	-0.108	-0.129	-0.023	–	-0.332	0.124	-0.027	-0.211	-0.108
HDAC1 (UniProt Q13547)	-0.015	0.128	-0.017	0.006	–	1.79 (active)	1.52 (active)	0.06	-0.03	0.003	-0.014
GPNMB (UniProt Q14956)	–	–	–	–	–	–	-0.125	–	-0.015	0.727	0
FBXO9 (UniProt Q9UK97)	–	–	-0.079	-0.112	–	0.109	0.157	0.132	–	0.054	-0.065
FAT1 (UniProt Q14517)	-0.018	–	0	-0.075	0.015	-0.04	–	0.176	-0.051	–	–
GREB1 (UniProt Q4ZG55)	0.029	-0.103	–	-0.002	0.012	–	–	–	0.036	–	–
FUNDC1 (UniProt Q8IVP5)	-0.058	–	-0.104	–	0.01	–	–	0.055	–	–	–
FGG (UniProt P02679)	–	–	–	–	–	-0.001	–	–	–	–	–
GPS2 (UniProt Q13227)	0.041	–	0.079	-0.106	-0.015	–	-0.023	0.031	-0.005	-0.092	0.058
